Screening results: PubChem BioAssay, The Scripps Research Institute Molecular Screening Center
DAX1 inh-1: DAX1 (NR0B1) inhibitors, primary screen, cell-based, HEK293, Gal4-DAX1, luciferase luminescence; AID 504766, 2011; inhibition, % at 6.75 µM; Nuclear receptor subfamily 0 group B member 1 (Homo sapiens), P51843; HEK293 Gal4-DAX1 luciferase reporter; 340,000 tested, 0.99% active;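 active = inhibition above the mean over all tested compounds plus 3 SD, cut at about 4.2% in these data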;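 also: 0% = DAX1-transfected cells with DMSO and 100% = empty-vector control cells with DMSO; inhibition shows as a rise in luminescence from relieved DAX1 repression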
hgDAF12 agonist: H. glycines DAF-12 receptor agonists, primary screen, cell-based, luminescence, HEK293, GAL4 fusion, UAS-luciferase | 370,000 tested, 1.8% active | activation, % at 6.8 µM | HEK293 GAL4-hgDAF12 UAS-luciferase reporter, agonist luminescence; normalized to butyrate control | Nuclear hormone receptor DAF-12 (Heterodera glycines), GAL4 fusion;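 active = activation above a cutoff set at the mean of all screened compounds plus 3 SD, cut at about 10% in these data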;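 also: 0% = DMSO wells and 100% = sodium butyrate wells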
DAX1 inh-2: DAX1 (NR0B1) inhibitors on StAR promoter, primary screen, cell-based, luminescence, SF-1 (NR5A1), full-length DAX-1. HEK293T StAR-luciferase reporter, SF-1/DAX-1 repression relief. inhibition, % at 6.8 µM. 370,000 tested, 1.1% active. AID 652010, 2013;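 active = inhibition above the mean over all tested compounds plus 3 SD, cut at about 3.6% in these data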;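 also: 0% = DAX-1 cells with DMSO and 100% = cells lacking DAX-1 with DMSO; higher inhibition means more luminescence from relief of DAX-1 repression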
ssDAF12 agonist: S. stercoralis DAF-12 nuclear receptor activators, primary screen, cell-based, luminescence, HEK293, GRIP1 co-expression, lit1-tk-luc; Nuclear hormone receptor DAF-12 (Strongyloides stercoralis); HEK293 ssDAF-12/GRIP1 lit1-tk-luc reporter; % of 3 µM dafachronic acid response; activation, % at 6.8 µM; 370,000 tested, 1% active; AID 652126, 2013;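 active = activation above the mean over all tested compounds plus 3 SD, cut at about 0.9% in these data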;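 also: 0% = DMSO-only wells and 100% = 3 µM delta7-dafachronic acid wells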
hcDAF-12 act: H. contortus DAF-12 nuclear receptor activators, primary screen, cell-based, luminescence, HEK293, lit1-tk-luc reporter; HEK293 hcDAF-12 lit1-tk-luc reporter; 0% DMSO, 100% Δ7-dafachronic acid; activation, % at 6.8 µM; 370,000 tested, 1.4% active;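 active = activation above the mean of all tested compounds plus 3 SD, cut at about 5.5% in these data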;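 also: 100% = response to 3 µM Δ7-dafachronic acid high control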
LXRb hcDAF ctr: LXR agonists, Gal4 luciferase reporter, confirmation, counter-screen for hcDAF-12 agonist project, cell-based, luminescence, HEK293, H. contortus campaign; activation, % at 6.8 µM; 3,400 tested, under 10 active; HEK293 Gal4-LXR tk-luc reporter, 24 h; normalized: DMSO 0%, positive control 100%; shares compounds with hcDAF-12 act;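 active = mean percent activation of the reporter above a cutoff set as the average over tested compounds plus their standard deviation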
Target sequence (P55055 whole entry, looked up, the tested form may be a part): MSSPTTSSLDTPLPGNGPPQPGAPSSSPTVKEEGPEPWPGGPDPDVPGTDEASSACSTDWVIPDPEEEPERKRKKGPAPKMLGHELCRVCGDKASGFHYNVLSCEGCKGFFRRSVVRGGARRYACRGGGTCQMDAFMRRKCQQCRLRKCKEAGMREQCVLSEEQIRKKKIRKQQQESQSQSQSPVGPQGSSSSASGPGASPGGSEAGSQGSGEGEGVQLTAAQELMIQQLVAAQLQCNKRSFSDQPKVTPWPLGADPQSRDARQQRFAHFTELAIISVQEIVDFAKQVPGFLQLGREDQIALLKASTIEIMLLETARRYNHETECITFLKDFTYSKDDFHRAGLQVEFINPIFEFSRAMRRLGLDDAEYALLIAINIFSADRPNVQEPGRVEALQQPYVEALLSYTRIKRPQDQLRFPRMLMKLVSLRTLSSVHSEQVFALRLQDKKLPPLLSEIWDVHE
hcDAF12 conf: H. contortus DAF-12 receptor agonists, confirmation, cell-based, luminescence, HEK293, lit1-tk-luc, triplicate | shares compounds with hcDAF-12 act | HEK293 hcDAF-12 lit1-tk-luc reporter; % of Δ7-dafachronic acid response | activation, % at 6.8 µM | 3,400 tested, 61% active | AID 743032, 2013;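 active = mean activation across triplicate tests above the threshold derived from the earlier primary screen, cut at about 5.5% in these data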;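 also: 0% = DMSO only wells and 100% = 3 µM Δ7-dafachronic acid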
hgDAF12 ag: H. glycines DAF-12 receptor agonists, confirmation, cell-based, luminescence, HEK293, GAL4-LBD fusion; AID 743050, 2013; shares compounds with hgDAF12 agonist; 3,300 tested, 80% active; HEK293 GAL4-hgDAF12 luciferase reporter, agonist mode; percent of butyrate response; activation, % at 6.8 µM;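 active = mean activation over triplicate wells above the hit cutoff derived from the earlier primary screen, cut at about 11% in these data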;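 also: 0% = DMSO low control and 100% = 2 mM sodium butyrate high control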
LXRb DAF12 ctr: LXR agonists, Gal4 luciferase reporter, confirmation, counter-screen for hgDAF-12 agonist project, cell-based, luminescence, HEK293, H. glycines campaign. shares compounds with hgDAF12 agonist. activation, % at 6.8 µM. 24 h. AID 743051, 2013. 3,300 tested, under 10 active;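 active = mean activation of the triplicate above a set limit carried over from the primary screen, none filed active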
An asterisk follows results filed as active; . = no result shown. This is a sample that favours compounds with a hit; in the whole collection about 4.1% have one here.

SMILES	DAX1 inh-1	hgDAF12 agonist	DAX1 inh-2	ssDAF12 agonist	hcDAF-12 act	LXRb hcDAF ctr	hcDAF12 conf	hgDAF12 ag	LXRb DAF12 ctr
N#Cc1ccccc1N1CCN(C(=O)C2CCN(c3ncnc4c3sc3cccc(F)c34)CC2)CC1	.	-9	-4	-2	-5	.	.	.	.
Fc1ccc(-c2cc(-c3nnc4sc(-c5cccs5)nn34)[nH]n2)cc1	.	-1	-2	-2	-2	.	.	.	.
Cc1cccc(C(=O)Nc2nc3ncccn3c2-c2ccc(F)c(F)c2)c1	.	-3	-1	-1	-4	.	.	.	.
CSc1ccccc1OCc1cc(C(=O)N[C@H]2CCCCNC2=O)no1	1	19*	4.4*	0	7.2*	1	3	10	0
Cc1ccc(CN2C(=O)CC(Nc3ccc(N4CCOCC4)cc3)C2=O)cc1 (configuration not stated)	-1	-1	0	0	0	.	.	.	.
CC(=O)Nc1cccc(-c2csc(Nc3ccc(C)cn3)n2)c1	0	17*	5.5*	1	13*	2	8.3*	21*	1
CCOC(=O)c1cccc(NC(=S)NCc2ccc(C)cc2)c1	-2	-4	0	-2	0	.	.	.	.
Cc1[nH]c2ccc(C(=O)Nc3ccncc3)cc2c1C	-1	-1	0	-2	-3	.	.	.	.
Clc1ccc([C@H]2OC[C@@]3(CNCc4ccc5c(c4)OCO5)CS[C@H](c4ccc(Cl)cc4)N23)cc1	.	5	.	-2	-1	.	.	.	.
Clc1nc2ccccc2cc1/C=N/Nc1nc2ccccc2[nH]1	0	14*	2	1.7*	9.3*	1	14*	17*	1
COc1ccc2[nH]c3c(c2c1)CCN[C@]31C(=O)N(Cc2cn(Cc3ccccc3)nn2)c2ccc(F)cc21	.	0	0	-1	-1	.	.	.	.
CC(C)C(C)(C#N)NC(=O)CSc1nnc(-c2ccncc2)n1Cc1ccccc1 (configuration not stated)	0	-1	0	-1	0	.	.	.	.
Brc1cccc(-c2n[nH]c(-c3ccccc3)n2)c1	2	14*	3	1.8*	12*	1	9.6*	21*	1
O=C(Nc1ccc2ccccc2n1)c1ccccc1	4	20*	2	1.1*	13*	2	12*	21*	1
O=C(c1cc(COc2ccc(F)cc2Cl)on1)N1CCCCCC1	2	9	3	1	4	.	.	.	.
Cc1c(C(=O)Nc2ccc3c(c2)OCO3)oc2ccccc12	1	18*	2	2.8*	16*	1	16*	21*	1
O=S(=O)(Nc1nc2ccccc2nc1N1CCc2ccccc2C1)c1ccc(Cl)cc1	0	20*	4.3*	2.5*	16*	0	6.3*	24*	1
COc1ccc(C(=O)NC(=S)NCc2cccnc2)cc1Cl	1	0	-1	-1	-2	.	.	.	.
Cc1ccc(NC(=O)C(=O)c2c[nH]c3ccccc23)cc1	3	20*	2	1	7.2*	2	5	22*	1
O=[N+]([O-])c1cc(CN2CCC(O)CC2)ccc1Cl	-1	0	0	-2	0	.	.	.	.
NC(=O)c1c(NC(=O)c2ccco2)sc2c1CCC2	2	14*	2	1.1*	6.7*	1	8.9*	17*	1
O=C(NCc1nc2ccccc2[nH]1)c1ccco1	0	2	0	-1	0	.	.	.	.
O=C(O)c1cccc(-c2nnn(Cc3ccccc3Cl)n2)c1	-4	13*	4.4*	2.0*	6.7*	1	8.5*	22*	1
O=C(Nc1cccc([N+](=O)[O-])c1)c1ccc2c(c1)OCCO2	0	9	1	-1	-2	.	.	.	.
CCc1ccc2oc(-c3cccc(N)c3)nc2c1	-1	16*	4.3*	3.3*	16*	2	14*	24*	1
SMILES	DAX1 inh-1	hgDAF12 agonist	DAX1 inh-2	ssDAF12 agonist	hcDAF-12 act	LXRb hcDAF ctr	hcDAF12 conf	hgDAF12 ag	LXRb DAF12 ctr
COc1cc(/C=N/N(C)c2ccccc2)ccc1O	3	17*	3	0	7.5*	2	8.2*	18*	1
Clc1ccc(/C=N/Nc2ncnc3ccccc23)cc1Cl	12*	16*	3	1.1*	10*	1	7.0*	20*	1
COCC(C)n1c(COc2ccccc2F)nnc1SCC(=O)c1c(N)n(C)c(=O)n(C)c1=O (configuration not stated)	1	-2	0	-2	-1	.	.	.	.
CC1=CC(c2ccc(Cl)cc2)n2nc(NC(=O)c3ccccc3)nc2N1 (configuration not stated)	0	-1	0	-1	0	.	.	.	.
COc1cccc(CNC(=O)CCCc2cn(C)c3ccccc23)c1	4	-2	0	-1	-1	.	.	.	.
Fc1ccc(-c2csc(Nc3ccccn3)n2)c(F)c1	3	14*	2	3.4*	15*	2	16*	20*	1
Clc1cc(Cl)cc(CNC2CCC23CCCCC3)c1 (configuration not stated)	.	0	.	-1	-1	.	.	.	.
COC(=O)C[C@@H]1CC[C@@H]2[C@H](COc3ccc(NC(=O)c4ccc(F)c(F)c4)cc3C(=O)N2C)O1	.	0	0	-1	1	.	.	.	.
COc1ccc(-c2nc3c4ccccc4ccn3c2Cc2cccc(F)c2)cc1OC	.	16*	-1	1.0*	6.7*	1	7.4*	14*	0
Oc1[nH]c2ccccc2c1N=Nc1ccccc1F	3	16*	2	1	12*	1	14*	21*	1
CSc1ccc(C=NNC(=O)c2cc(-c3ccc(Cl)cc3)n[nH]2)cc1	.	4	-2	-1	2	.	.	.	.
COc1cccc(/C=C/c2ccc3cccc(O)c3n2)c1	1	14*	0	1.5*	9.0*	2	8.5*	24*	1
